ATG4B inhibitor: inhibitors of human ATG4B cysteine protease | ATG4B cleavage of LC3-PLA2, NBD-HPC fluorescence, 1 h | inhibition, % at 8.33 µM | 340,000 compounds, 0.51% hits | AID 504462; in the data active means inhibition above about 40%
MPTP block: permeability transition pore inhibition; AID 602449; inhibition, % at 10 µM; 360,000 compounds, 1.4% hits; isolated mouse mitochondria, Ca2+ swelling absorbance, 30 min;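 active means inhibition of 50% or more, scaled per plate between neutral and stimulator controls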
CFTR F508del cor: correctors of CFTR F508del function in bronchial epithelial cells; AID 720511; 350,000 compounds, 0.36% hits; CFBE cells, YFP halide quenching; stimulated with forskolin plus potentiator P3; % fluorescence drop versus neutral controls; activity (quench increase), % at 7.58 µM;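 active means mean added fluorescence quench of at least 8% versus neutral control, with both replicates also reaching 8%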;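 further: cells transiently co-express mutant CFTR-F508del with the halide-sensitive YFP; corrector assay measuring rescue of mutant channel to the surface after 24 h compound exposure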
SKN-1 block: inhibitors of C. elegans SKN-1 | 360,000 compounds, 0.49% hits | C. elegans VP596 Pgst-4::GFP/RFP ratio, acrylamide-induced, 24 h | inhibition, % at 21.8 µM | AID 624304;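 active means interference check ratio from 0.5 to 1.5 plus GFP to RFP signal ratio inhibition reaching or exceeding a fixed threshold, cut at about 30% in these data, passing the limit was not always enough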
CendR NRP1 mod: NRP-1/CendR interaction modulation | inhibition, % at 25 µM | 360,000 compounds, 0.85% hits | O14786 | FAM-RPARPAR peptide binding to NRP-1, fluorescence polarization | AID 602438;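 active means inhibition or corrected inhibition above about 18%, plus a signal ratio from 0.5 to 1.5, limit read from the data, passing the limit was not always enough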
Target sequence (O14786 whole entry, looked up): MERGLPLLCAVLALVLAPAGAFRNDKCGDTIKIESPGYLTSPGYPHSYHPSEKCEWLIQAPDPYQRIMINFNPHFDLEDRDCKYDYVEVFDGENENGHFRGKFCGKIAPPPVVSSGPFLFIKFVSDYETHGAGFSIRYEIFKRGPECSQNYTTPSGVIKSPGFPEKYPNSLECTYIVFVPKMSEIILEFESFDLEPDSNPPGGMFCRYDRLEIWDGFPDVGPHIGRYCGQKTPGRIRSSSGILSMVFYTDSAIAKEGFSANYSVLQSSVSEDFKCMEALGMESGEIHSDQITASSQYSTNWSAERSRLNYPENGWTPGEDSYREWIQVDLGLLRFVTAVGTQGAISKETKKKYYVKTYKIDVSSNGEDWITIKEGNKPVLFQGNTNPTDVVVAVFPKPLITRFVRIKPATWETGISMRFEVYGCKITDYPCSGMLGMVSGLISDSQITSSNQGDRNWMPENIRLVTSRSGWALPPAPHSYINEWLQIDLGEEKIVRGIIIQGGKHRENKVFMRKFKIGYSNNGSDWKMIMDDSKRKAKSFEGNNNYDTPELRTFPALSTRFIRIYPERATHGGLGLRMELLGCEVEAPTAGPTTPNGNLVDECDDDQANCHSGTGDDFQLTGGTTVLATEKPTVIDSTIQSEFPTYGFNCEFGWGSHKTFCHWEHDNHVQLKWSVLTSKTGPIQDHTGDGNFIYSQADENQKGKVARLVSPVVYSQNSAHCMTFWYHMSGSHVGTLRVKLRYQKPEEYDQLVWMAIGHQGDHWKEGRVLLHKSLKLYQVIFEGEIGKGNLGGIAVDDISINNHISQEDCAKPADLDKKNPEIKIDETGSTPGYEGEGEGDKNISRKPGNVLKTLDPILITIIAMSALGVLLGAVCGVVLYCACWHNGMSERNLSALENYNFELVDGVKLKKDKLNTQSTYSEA
Each line names hits and unclear results; the compound was inactive in the other large screens. The list is not random: actives were taken first. Their share in the collection is about 2.7%.

COc1cc(OC)c2c(-c3cccc(-c4ccc(OC)c(F)c4)c3)cc(=O)oc2c1	CFTR F508del cor 8.5 (no result: ATG4B inhibitor)
O=C(Nc1cccnc1)c1ccccc1NS(=O)(=O)c1ccc(F)cc1	none
Cc1ccc(OCc2ccc(C(=O)NN)o2)c([N+](=O)[O-])c1	none
CCOC(=O)/C(=C/C=C1\Sc2cc(C)c(C)cc2N1CC)C(C)=O	CFTR F508del cor 39
CSc1nnc(-c2sccc2-n2cccc2)o1	none
CCOc1ccc(NC(=O)c2cc(OC)nc3ccccc23)cc1	CFTR F508del cor 11
CN(C)S(=O)(=O)c1ccc(N2CCCC2)c(C(=O)NCc2cccc(C(F)(F)F)c2)c1	SKN-1 block 47 (no result: CFTR F508del cor)
Oc1ccc(-c2nc(-c3ccc(F)cc3)c(-c3ccncc3)[nH]2)cc1	none
CN1CCN(C(=O)c2ccc(CN(c3ccccc3)S(=O)(=O)c3ccccc3)cc2)CC1	CFTR F508del cor 11.5
CNC[C@@H]1Oc2cc(-c3ccncc3)ccc2S(=O)(=O)N([C@@H](C)CO)C[C@H]1C	none (no result: ATG4B inhibitor, MPTP block, SKN-1 block, CendR NRP1 mod)
C[C@H](CO)N1C[C@H](C)[C@@H](CN(C)C(=O)NC2CCCCC2)OCCCC[C@H](C)Oc2ccc(NC(=O)c3ccncc3)cc2C1=O	none (no result: ATG4B inhibitor, MPTP block, SKN-1 block, CendR NRP1 mod)
CCC(=O)N1CC2(C1)[C@H](c1ccc(-c3ccccc3OC)cc1)[C@@H](CO)N2C(C)=O	none (no result: ATG4B inhibitor, MPTP block, SKN-1 block, CendR NRP1 mod)
Cc1ccc(N(CC(=O)NCC2CCCO2)S(=O)(=O)c2ccc(Cl)cc2)cc1C (stereo not drawn)	SKN-1 block 35.1
FC(F)(F)c1cccc(Nc2cc(-c3ccccc3)nc3ncnn23)c1	none
N/C(=N\OC(=O)c1ccc(Cl)cc1Cl)c1ccc(Cl)cc1	CendR NRP1 mod 30 (no result: CFTR F508del cor)
COc1cc(C(=O)Nc2ccc(C)cc2)c2ccccc2n1	CFTR F508del cor 11
N#CC(C#N)=C1C=C2C=C(N3CCOCC3)CCC2CC1 (stereo not drawn)	CFTR F508del cor 70
CCOc1ccc(NC(=O)NNC(=O)c2ccc3ccccc3c2O)cc1	CendR NRP1 mod 26
Cc1c(Cl)c(C(F)(F)F)nn1CC(=O)N1CCSCC1	CendR NRP1 mod 48 (no result: CFTR F508del cor)
COc1ccccc1C(=O)Nc1onc(C)c1C#N	CFTR F508del cor 18, CendR NRP1 mod 20
O=C(O)CCSc1nnc(COc2cccc3cccnc23)n1-c1ccccc1	CendR NRP1 mod 26
O=C(NNc1nc2ccccc2s1)Nc1ccc(F)cc1	none
Cc1ccc(-c2csc(NC(=O)c3ccno3)n2)cc1	SKN-1 block 37.4 (no result: CFTR F508del cor)
COC(=O)CCC(=O)OC1(C)C(=O)C=C2C=C(C3CC3)N(Cc3ccco3)C=C2C1=O (stereo not drawn)	CendR NRP1 mod 35.6
COc1cc(-c2nnc(SCc3ccccc3Cl)o2)cc(OC)c1OC	none (no result: CFTR F508del cor)
COc1cccc(N2CC(O)=C(c3ccccc3)C2=N)c1	SKN-1 block 35 (no result: CFTR F508del cor)
CCN(CCN(C)C)C(=O)c1ccc2c(c1NCCO)C(=O)c1ccccc1C2=O	none
C[C@H](CO)N1C[C@H](C)[C@H](CN(C)S(=O)(=O)c2cccs2)Oc2ccc(NC(=O)Cc3cn(C)c4ccccc34)cc2C1=O	none (no result: ATG4B inhibitor, MPTP block, SKN-1 block, CendR NRP1 mod)
CCCSc1nsc(NC(=O)CC)n1	none
Nc1ccc(N2CCN(C(=O)c3cccs3)CC2)cc1	SKN-1 block 48.2 (no result: CFTR F508del cor)
O=C(CSc1ncn[nH]1)Nc1ccc(Cl)c(Cl)c1	SKN-1 block 44 (no result: CFTR F508del cor)
CC(C)(C)c1nc(Sc2ccc([N+](=O)[O-])cn2)n[nH]1	none
O=C1c2cccc3c(O)ccc(c23)C(=O)N1c1ccc(Cl)cc1	CFTR F508del cor 19
CC(=O)c1cccc(NC(=S)NCc2ccccc2)c1	none
COc1cccc(C(=O)Nc2ccc3c(c2)OC[C@@H](C)N(C(=O)C2CCCCC2)C[C@@H](C)[C@H](OC)CN(C)C3=O)c1	none (no result: ATG4B inhibitor, MPTP block, SKN-1 block, CendR NRP1 mod)
COc1ccc2c3c(cccc13)N(C)N=C2C	SKN-1 block 41, CendR NRP1 mod 63 (no result: CFTR F508del cor)
CN(C)c1ccc(/C=C(\C#N)C(=O)Nc2nc3c(s2)CCN(Cc2ccccc2)C3)cc1	SKN-1 block 45 (no result: CFTR F508del cor)
COc1ccc2noc3c2c1C(=O)c1ccccc1-3	CFTR F508del cor 37.3

Source: PubChem (several laboratories)
